This note sets out measurements from the supplement of paper PMC8975748.

Molecules are shown by their SMILES. Where a name gives a salt, the structure may show the parent alone.

This test concerns Saccharomyces cerevisiae BY4741 SeMeCo community. Nature of the test: z-score of subpopulation abundance vs DMSO median, subpopulation auxotrophic for HLM; higher = larger share of this subpopulation than in DMSO controls. The settings on record: 10 µM; 24 h; SM minimal medium; subpopulation (auxotrophy): HLM. The method, then: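 Fluorescent four-plasmid SeMeCo (self-establishing metabolically cooperating S. cerevisiae BY4741 community; plasmids pH-mRuby2, pL-mWasabi, pU-eCFP, pM-TagRFP657) was grown 24 h in minimal SM medium with each Selleck FDA-approved drug at 10 µM in 384-well plates. Cells were fixed and imaged by high-content confocal microscopy. For each auxotrophic subpopulation (and the prototroph), a z-score gives the deviation from the DMSO vehicle-control population median.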
Take `O=c1[nH]c2ccccc2n1CCN1CCN(c2cccc(C(F)(F)F)c2)CC1` [Flibanserin]: the “z-score of subpopulation abundance” value is -0.86.
On to `CC1(C)S[C@@H]2[C@H](NC(=O)[C@H](N)c3ccccc3)C(=O)N2[C@H]1C(=O)OCOC(=O)[C@@H]1N2C(=O)C[C@H]2S(=O)(=O)C1(C)C` [Sultamicillin], for which the “z-score of subpopulation abundance” value amounted to 1.63.
In the case of `O=c1ccc2cc(O)c(O)cc2o1` [Esculetin] it was 1.67; in that of `C=C[C@H]1CN2CC[C@H]1C[C@H]2[C@H](O)c1ccnc2ccc(OC)cc12` [Quinine HCl Dihydrate], 0.48.
For the compound `O=C(O)c1cc(=O)c2c(OCC(O)COc3cccc4oc(C(=O)O)cc(=O)c34)cccc2o1` [Disodium Cromoglycate], the “z-score of subpopulation abundance” value is -0.04.
Take `O=C(c1ccc(OCCN2CCCCC2)cc1)c1c(-c2ccc(O)cc2)sc2cc(O)ccc12` [Raloxifene HCl]: the “z-score of subpopulation abundance” value was -0.47.
For the compound `Cc1[nH]c(=O)c(C#N)cc1-c1ccncc1` [Milrinone], the “z-score of subpopulation abundance” value is -0.75.
As to `O=c1ccn(C2CC(O)C(CO)O2)c(=O)[nH]1` (stereo not given) [2-deoxyuridine], the “z-score of subpopulation abundance” value came out at 0.54.
In the case of `CNS(=O)(=O)CCc1ccc2[nH]cc(C3CCN(C)CC3)c2c1` [Naratriptan HCl] it was -0.19; in that of `CC[C@H](C)C(=O)O[C@H]1C[C@H](O)C=C2C=C[C@H](C)[C@H](CC[C@@H](O)C[C@@H](O)CC(=O)O)[C@H]21` [Pravastatin sodium], 0.62.
Next, `COc1ccccc1OCC(O)CN1CCN(CC(=O)Nc2c(C)cccc2C)CC1` (stereo not given) [Ranolazine]: 0.19; `COc1cc(NC(C)CCCN)c2ncccc2c1` (stereo not given) [Primaquine Diphosphate]: 0.32; `CC(C)c1nc(N(C)S(C)(=O)=O)nc(-c2ccc(F)cc2)c1/C=C/[C@@H](O)C[C@@H](O)CC(=O)O` [Rosuvastatin]: 3.7.
On to `CCCNCC(O)COc1ccccc1C(=O)CCc1ccccc1` (stereo not given) [Propafenone HCl], for which the “z-score of subpopulation abundance” value is -0.63.
In the case of `CO[C@H]1C[C@@H]2CC[C@@H](C)[C@@](O)(O2)C(=O)C(=O)N2CCCC[C@H]2C(=O)O[C@H]([C@H](C)C[C@@H]2CC[C@@H](OC(=O)C(C)(CO)CO)[C@H](OC)C2)CC(=O)[C@H](C)/C=C(\C)[C@@H](O)[C@@H](OC)C(=O)[C@H](C)C[C@H](C)/C=C/C=C/C=C/1C`, the “z-score of subpopulation abundance” value is 21.4.
On to `N[C@@H]1CCCCN(c2c(F)cc3c(=O)c(C(=O)O)cn(C4CC4)c3c2Cl)C1` [Besifloxacin HCl], for which the “z-score of subpopulation abundance” value was determined as 0.44.
As to `Cn1cc(C(=O)[C@@H]2CCc3[nH]cnc3C2)c2ccccc21` [Ramosetron Hydrochloride], the “z-score of subpopulation abundance” value was 1.18.
Next, `C[C@H]1COc2c(N3CCN(C)CC3)c(F)cc3c(=O)c(C(=O)O)cn1c23` [Levofloxacin]: -1.03; `Oc1c(Br)cc(Br)c2cccnc12` [Broxyquinoline]: 49.4.
`O=C1N=C(O)NC1(c1ccccc1)c1ccccc1` [Phenytoin Sodium]: the “z-score of subpopulation abundance” value came to 0.15.
Consider `COc1ccc(Cl)cc1C(=O)NCCc1ccc(S(=O)(=O)NC(=O)NC2CCCCC2)cc1` [Glyburide (Glibenclamide)], for which the “z-score of subpopulation abundance” value was -0.04.
Turning to `Oc1ccc([C@H]2COc3cc(O)ccc3C2)cc1` [Equol], the “z-score of subpopulation abundance” value is -0.88.
`CN(C)CCOc1ccc(/C(=C(/CCCl)c2ccccc2)c2ccccc2)cc1` [Toremifene Citrate]: the “z-score of subpopulation abundance” value came to 1.44.
Take `Clc1ccc(CCC(Cn2ccnc2)Sc2c(Cl)cccc2Cl)cc1` (stereo not given) [Butoconazole nitrate]: the “z-score of subpopulation abundance” value turned out to be 20.2.
On to `COc1ccc2c3c1O[C@H]1C[C@@H](O)C=C[C@@]31CCN(C)C2` [Galanthamine], for which the “z-score of subpopulation abundance” value came out at 1.04.
Consider `CN1CCOC(c2ccccc2)c2ccccc2C1` (stereo not given) [Nefopam HCl], for which the “z-score of subpopulation abundance” value was -0.41.
Regarding `C[C@]12CC[C@@H]3c4ccc(O)cc4CC[C@H]3[C@@H]1CC[C@@H]2O` [Estradiol], the “z-score of subpopulation abundance” value is -0.66.
In the case of `C[C@H]1c2cccc(O)c2C(O)=C2C(=O)[C@]3(O)C(O)=C(C(N)=O)C(=O)[C@@H](N(C)C)[C@@H]3[C@@H](O)[C@@H]21` [Doxycycline], the “z-score of subpopulation abundance” value was -0.1.
In the case of `Nc1ccc(S(=O)(=O)Nc2ccnn2-c2ccccc2)cc1` [Sulfaphenazole], the “z-score of subpopulation abundance” value is -0.29.
For `O=C(O)CCC(=O)c1ccc(-c2ccccc2)cc1` [Fenbufen], the “z-score of subpopulation abundance” value worked out at 0.59.
With `CCc1c(C)[nH]c2c1C(=O)C(CN1CCOCC1)CC2` (stereo not given) [Molindone hydrochloride], the “z-score of subpopulation abundance” value is -0.03.
Next, `O=C(c1ccc(F)cc1)C1CCN(CCn2c(=O)[nH]c3ccccc3c2=O)CC1` [Ketanserin]: -0.05.
On to `CN(C)CCCN1c2ccccc2Sc2ccccc21` [Promazine hydrochloride], for which the “z-score of subpopulation abundance” value amounted to 0.41.
For the compound `CN1CCN2c3ncccc3Cc3ccccc3C2C1` (stereo not given) [Mirtazapine], the “z-score of subpopulation abundance” value is -0.85.
In the case of `CN1CCN(C2=Nc3cc(Cl)ccc3Nc3ccccc32)CC1` [Clozapine] it was -0.52; in that of `CCCN1CCCC[C@H]1C(=O)Nc1c(C)cccc1C` [Ropivacaine HCl], 0.38.
With `C/C(=C\C(=O)OCCCCCCCCC(=O)O)C[C@@H]1OC[C@H](C[C@@H]2O[C@H]2[C@@H](C)[C@H](C)O)[C@@H](O)[C@H]1O` [Mupirocin calcium], the “z-score of subpopulation abundance” value was -0.09.
In the case of `CC(=O)O[C@H]1C[C@@H]2CC[C@@H]3[C@H](CC[C@@]4(C)[C@H]3C[C@H]([N+]3(C)CCCCC3)[C@@H]4OC(C)=O)[C@@]2(C)C[C@@H]1N1CCCCC1` [Vecuronium Bromide], the “z-score of subpopulation abundance” value is -0.5.
Consider `COCC1=C(C(=O)OC(C)OC(=O)OC(C)C)N2C(=O)[C@@H](NC(=O)/C(=N\OC)c3csc(N)n3)[C@H]2SC1` (stereo not given in full) [Cefpodoxime proxetil], for which the “z-score of subpopulation abundance” value was -0.08.
Take `CN(C)CCc1c[nH]c2ccc(CS(=O)(=O)N3CCCC3)cc12` [Almotriptan Malate]: the “z-score of subpopulation abundance” value was -0.23.
